# Measurements taken from PubChem BioAssay (EPA / NIEHS).
# Results filed as inconclusive are left out. Calls of active or inactive are those of the source. How the source made its calls: active means hit-call score of the fitted dose curve at least 0.9, where 1 is the maximum; inconclusive means response in the unintended direction; inactive means score below 0.9.
# Tests used:
# [1] = target: Estrogen receptor (Homo sapiens) + Estrogen receptor beta (Homo sapiens) (UniProt P03372+Q92731); experiment: OT_ER_ERaERb_1440: Odyssey Thera (OT) 24-hour HEK293T Protein-Complementation Assay for Estrogen Receptor-alpha/-beta Homodimer (AID 2283356);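 further: heteromer of ER alpha and ER beta binding domains; hits raise reporter fluorescence and both agonists and antagonists give an increase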
# Chain of Estrogen receptor (Homo sapiens) + Estrogen receptor beta (Homo sapiens) (P03372 whole entry, looked up, the tested form may be a part): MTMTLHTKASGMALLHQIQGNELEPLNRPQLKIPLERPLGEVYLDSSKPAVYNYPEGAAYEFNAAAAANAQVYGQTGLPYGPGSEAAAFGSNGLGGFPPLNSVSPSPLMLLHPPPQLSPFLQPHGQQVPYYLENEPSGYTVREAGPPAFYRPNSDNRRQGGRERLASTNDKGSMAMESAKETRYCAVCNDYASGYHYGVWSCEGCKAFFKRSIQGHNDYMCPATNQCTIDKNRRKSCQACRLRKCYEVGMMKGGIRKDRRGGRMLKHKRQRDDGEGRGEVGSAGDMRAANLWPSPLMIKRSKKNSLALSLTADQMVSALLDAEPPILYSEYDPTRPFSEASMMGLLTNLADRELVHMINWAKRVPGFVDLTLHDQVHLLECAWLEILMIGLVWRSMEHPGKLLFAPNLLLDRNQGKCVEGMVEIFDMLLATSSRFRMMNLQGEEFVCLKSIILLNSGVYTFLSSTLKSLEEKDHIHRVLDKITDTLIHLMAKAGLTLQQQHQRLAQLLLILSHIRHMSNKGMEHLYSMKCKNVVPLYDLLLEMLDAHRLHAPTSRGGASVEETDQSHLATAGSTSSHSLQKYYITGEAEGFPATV
# Chain of Estrogen receptor (Homo sapiens) + Estrogen receptor beta (Homo sapiens) (Q92731 whole entry, looked up, the tested form may be a part): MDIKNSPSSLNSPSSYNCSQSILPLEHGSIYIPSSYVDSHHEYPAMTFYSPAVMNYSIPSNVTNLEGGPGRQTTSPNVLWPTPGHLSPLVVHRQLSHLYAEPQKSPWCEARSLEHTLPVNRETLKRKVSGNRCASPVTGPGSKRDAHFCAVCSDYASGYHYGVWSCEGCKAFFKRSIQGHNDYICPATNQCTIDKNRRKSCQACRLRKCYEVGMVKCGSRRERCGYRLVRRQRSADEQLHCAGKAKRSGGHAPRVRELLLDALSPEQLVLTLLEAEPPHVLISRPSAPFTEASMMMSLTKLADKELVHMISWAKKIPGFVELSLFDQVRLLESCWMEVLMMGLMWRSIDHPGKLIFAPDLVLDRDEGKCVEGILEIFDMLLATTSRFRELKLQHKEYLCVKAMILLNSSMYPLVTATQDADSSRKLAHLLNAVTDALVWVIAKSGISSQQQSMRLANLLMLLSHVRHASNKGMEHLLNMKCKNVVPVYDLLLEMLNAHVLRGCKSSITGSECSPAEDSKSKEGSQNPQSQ
# Outline: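 Heterodimerisation of ERα (aa 310-547) and ERβ (aa 263-489) ligand binding domains was tracked as fluorescence gain in stably transfected HEK293T cells following 24 h dosing, normalised to DMSO controls.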
# [2] = target: Estrogen receptor beta (Homo sapiens) (UniProt Q92731); experiment: OT_ER_ERbERb_0480: Odyssey Thera (OT) 8-hour HEK293T Protein-Complementation Assay for Estrogen Receptor-beta/-beta Homodimer (AID 2283357);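 further: active means signal gain over DMSO baseline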
# Chain of Estrogen receptor beta (Homo sapiens) (Q92731 whole entry, looked up, the tested form may be a part): as above
# Outline: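 Fluorescence gain from complemented reporter fragments on ER-beta LBD homodimer in HEK293T was quantified against DMSO controls after 8 h treatment, fixation in 4% formaldehyde and Draq5 staining.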
# [3] = target: rat Mineralocorticoid Receptor (MR), Nr3c2 (gene 25672) (UniProt P22199); experiment: NVS_NR_rMR: NovaScreen (NVS) Nuclear Receptor Binding Assay for rat Mineralocorticoid Receptor (MR) (AID 2283355)
# Outline: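 Single-concentration duplicate screen (25 uM) of radioligand binding in adrenalectomized rat brain supernatant; scintillation detection 24 h after dosing. Positive and negative controls ran on each plate, and confirmed actives went to concentration-response.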
# [4] = target: human Peroxisome Proliferator-activated Receptor alpha (PPARa), PPARA (gene 5465) (UniProt Q07869); experiment: NVS_NR_hPPARa: NovaScreen (NVS) Nuclear Receptor Binding Assay for human Peroxisome Proliferator-activated Receptor alpha (PPARa) (AID 2283359);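 further: activity means loss of TR-FRET signal versus DMSO baseline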
# Chain of human Peroxisome Proliferator-activated Receptor alpha (PPARa), PPARA (gene 5465) (Q07869 whole entry, looked up): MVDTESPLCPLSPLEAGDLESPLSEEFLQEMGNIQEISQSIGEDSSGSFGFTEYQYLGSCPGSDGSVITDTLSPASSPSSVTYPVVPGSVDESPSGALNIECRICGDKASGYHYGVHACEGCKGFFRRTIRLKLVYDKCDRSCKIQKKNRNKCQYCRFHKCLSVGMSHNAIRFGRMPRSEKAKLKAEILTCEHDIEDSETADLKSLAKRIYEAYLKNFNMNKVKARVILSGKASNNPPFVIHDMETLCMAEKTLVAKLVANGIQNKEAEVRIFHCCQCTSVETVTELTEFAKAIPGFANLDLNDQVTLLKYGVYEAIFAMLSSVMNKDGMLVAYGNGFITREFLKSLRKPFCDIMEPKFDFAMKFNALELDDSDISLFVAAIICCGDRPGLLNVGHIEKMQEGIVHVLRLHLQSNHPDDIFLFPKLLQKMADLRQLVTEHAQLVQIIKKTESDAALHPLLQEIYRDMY
# Outline: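 One-hour incubation, cell-free extracted protein, TR-FRET binding readout; signal loss vs DMSO scored. Screen: 25 uM duplicates, confirmatory dose series for actives.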
# PGR (gene 5241) = PGR (gene 5241) (UniProt P06401); experiment: NVS_NR_hPR: NovaScreen (NVS) Nuclear Receptor Binding Assay for human Progestron Receptor (PR) (AID 2283360);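 further: active means loss of bound radioligand signal versus DMSO baseline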
# Chain of PGR (gene 5241) (P06401 whole entry, looked up): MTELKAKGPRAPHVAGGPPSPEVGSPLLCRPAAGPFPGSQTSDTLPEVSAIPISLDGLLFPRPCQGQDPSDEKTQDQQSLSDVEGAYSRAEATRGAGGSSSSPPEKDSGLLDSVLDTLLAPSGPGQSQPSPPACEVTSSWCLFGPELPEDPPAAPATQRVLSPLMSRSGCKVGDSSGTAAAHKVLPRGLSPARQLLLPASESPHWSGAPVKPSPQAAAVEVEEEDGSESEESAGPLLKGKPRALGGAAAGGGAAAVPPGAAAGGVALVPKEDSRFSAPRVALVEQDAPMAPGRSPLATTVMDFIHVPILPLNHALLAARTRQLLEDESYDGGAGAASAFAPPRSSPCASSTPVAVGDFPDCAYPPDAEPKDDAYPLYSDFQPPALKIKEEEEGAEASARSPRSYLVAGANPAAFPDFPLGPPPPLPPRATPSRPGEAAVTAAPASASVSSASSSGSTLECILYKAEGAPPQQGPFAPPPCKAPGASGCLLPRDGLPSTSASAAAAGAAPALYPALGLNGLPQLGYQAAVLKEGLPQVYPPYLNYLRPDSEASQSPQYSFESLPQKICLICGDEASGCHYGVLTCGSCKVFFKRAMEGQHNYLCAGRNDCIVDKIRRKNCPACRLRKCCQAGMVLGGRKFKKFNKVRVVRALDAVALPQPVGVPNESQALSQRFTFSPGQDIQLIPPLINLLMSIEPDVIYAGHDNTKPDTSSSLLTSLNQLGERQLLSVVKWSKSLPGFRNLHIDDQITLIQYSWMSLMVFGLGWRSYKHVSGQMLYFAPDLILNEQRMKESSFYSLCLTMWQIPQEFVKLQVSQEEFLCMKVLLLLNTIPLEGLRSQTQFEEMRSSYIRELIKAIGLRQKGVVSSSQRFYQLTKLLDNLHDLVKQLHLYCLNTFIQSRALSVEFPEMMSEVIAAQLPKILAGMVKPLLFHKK
# Outline: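 T47D lysate; tritiated or iodinated radioligand; scintillation count at 18 h. DMSO = negative control/baseline. Primary: 25 uM, duplicate. Secondary: concentration series for actives.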
# [5] = target: guinea pig Sigma Receptor, Non-selective Binding, SIGMAR1 (gene 100135589) (UniProt Q60492); experiment: NVS_OR_gSIGMA_NonSelective: NovaScreen (NVS) Nuclear Receptor Binding Assay for guinea pig Sigma Receptor, Non-selective Binding (AID 2283367)
# Chain of guinea pig Sigma Receptor, Non-selective Binding, SIGMAR1 (gene 100135589) (Q60492 whole entry, looked up): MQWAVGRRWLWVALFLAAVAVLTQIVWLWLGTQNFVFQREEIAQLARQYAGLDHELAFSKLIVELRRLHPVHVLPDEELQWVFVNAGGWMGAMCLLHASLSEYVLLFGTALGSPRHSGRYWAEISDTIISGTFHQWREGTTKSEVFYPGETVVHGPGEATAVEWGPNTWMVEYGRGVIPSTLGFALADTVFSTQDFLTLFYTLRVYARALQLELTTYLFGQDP
# Outline: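 Test chemicals were screened in duplicate at 25 uM, then in concentration series if active, against radioligand binding to guinea pig brain membranes; filtration and scintillation counting at 1 h measured remaining bound ligand.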
# [6] = target: Retinoic acid receptor alpha (Homo sapiens) (UniProt P10276); experiment: NVS_NR_hRARa_Agonist: NovaScreen (NVS) Nuclear Receptor Binding Assay for human Retinoic Acid Alpha Receptor Agonism (RAR) (AID 2283361)
# Chain of Retinoic acid receptor alpha (Homo sapiens) (P10276 whole entry, looked up): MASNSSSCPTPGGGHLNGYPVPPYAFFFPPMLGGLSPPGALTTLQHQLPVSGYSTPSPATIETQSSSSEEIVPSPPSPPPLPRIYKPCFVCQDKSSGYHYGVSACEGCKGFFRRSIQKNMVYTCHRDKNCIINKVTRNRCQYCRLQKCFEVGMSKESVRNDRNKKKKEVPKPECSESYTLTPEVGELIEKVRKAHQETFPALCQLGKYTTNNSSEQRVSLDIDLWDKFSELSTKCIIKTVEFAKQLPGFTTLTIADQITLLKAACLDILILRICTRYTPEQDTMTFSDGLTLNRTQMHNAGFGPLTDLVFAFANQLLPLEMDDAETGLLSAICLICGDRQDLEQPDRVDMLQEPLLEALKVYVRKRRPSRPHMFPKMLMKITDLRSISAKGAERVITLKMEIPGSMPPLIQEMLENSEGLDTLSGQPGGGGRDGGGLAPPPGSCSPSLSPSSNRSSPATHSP
# Outline: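 Compounds screened at 25 uM, duplicate, then in concentration series if active. Detection: TR-FRET gain of signal versus DMSO after 2 h with cell-free extracted RARα.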
# [7] = target: Glucocorticoid receptor (Homo sapiens) (UniProt P04150); experiment: NVS_NR_hGR: NovaScreen (NVS) Nuclear Receptor Binding Assay for human Glucocorticoid Receptor (GR) (AID 2283363);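 on AC50: activity is loss of specific radioligand binding signal relative to DMSO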
# Chain of Glucocorticoid receptor (Homo sapiens) (P04150 whole entry, looked up): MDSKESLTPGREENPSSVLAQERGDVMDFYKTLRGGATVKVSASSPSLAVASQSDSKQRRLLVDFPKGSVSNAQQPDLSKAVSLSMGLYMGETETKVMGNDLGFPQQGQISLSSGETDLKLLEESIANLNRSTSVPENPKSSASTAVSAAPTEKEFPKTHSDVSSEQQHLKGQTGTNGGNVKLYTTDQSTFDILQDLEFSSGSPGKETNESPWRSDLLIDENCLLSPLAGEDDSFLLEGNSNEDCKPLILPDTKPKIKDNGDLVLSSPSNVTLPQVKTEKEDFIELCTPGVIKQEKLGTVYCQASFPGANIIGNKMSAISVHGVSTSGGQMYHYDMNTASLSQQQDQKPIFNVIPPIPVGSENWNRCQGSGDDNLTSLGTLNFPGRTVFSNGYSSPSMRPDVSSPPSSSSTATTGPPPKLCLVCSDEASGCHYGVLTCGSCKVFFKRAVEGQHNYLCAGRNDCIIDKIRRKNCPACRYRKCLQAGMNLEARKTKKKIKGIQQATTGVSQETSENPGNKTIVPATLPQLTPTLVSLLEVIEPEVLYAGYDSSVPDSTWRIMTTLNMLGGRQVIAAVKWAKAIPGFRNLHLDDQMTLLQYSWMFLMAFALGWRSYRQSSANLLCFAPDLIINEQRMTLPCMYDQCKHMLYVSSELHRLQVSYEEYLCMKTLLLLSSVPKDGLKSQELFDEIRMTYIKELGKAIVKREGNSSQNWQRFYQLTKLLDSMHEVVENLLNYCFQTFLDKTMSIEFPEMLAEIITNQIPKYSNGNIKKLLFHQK
# Outline: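 Single-readout cell-free binding: radioligand plus extracted receptor, 16-hour dosing, filter radiodetection; 25 uM duplicate primary, concentration series secondary.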
# [8] = target: Retinoic acid receptor alpha (Homo sapiens) (UniProt P10276); experiment: NVS_NR_hRAR_Antagonist: NovaScreen (NVS) Nuclear Receptor Binding Assay for human Retinoic Acid Alpha Receptor Antagonism (RAR) (AID 2283358)
# Outline: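 Chemicals were first tested in duplicate at 25 uM, then actives in concentration series, in a cell-free TR-FRET antagonist binding format. Measurements were taken 2 hours after dosing and loss of signal was evaluated against DMSO controls.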
# [9] = target: Nuclear receptor subfamily 1 group I member 2 (Homo sapiens) (UniProt O75469); experiment: NVS_NR_hPXR: NovaScreen (NVS) Nuclear Receptor Binding Assay for human Pregnane X Receptor (PXR) (AID 2283365);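 further: a drop in FRET signal versus DMSO baseline means the compound binds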
# Chain of Nuclear receptor subfamily 1 group I member 2 (Homo sapiens) (O75469 whole entry, looked up): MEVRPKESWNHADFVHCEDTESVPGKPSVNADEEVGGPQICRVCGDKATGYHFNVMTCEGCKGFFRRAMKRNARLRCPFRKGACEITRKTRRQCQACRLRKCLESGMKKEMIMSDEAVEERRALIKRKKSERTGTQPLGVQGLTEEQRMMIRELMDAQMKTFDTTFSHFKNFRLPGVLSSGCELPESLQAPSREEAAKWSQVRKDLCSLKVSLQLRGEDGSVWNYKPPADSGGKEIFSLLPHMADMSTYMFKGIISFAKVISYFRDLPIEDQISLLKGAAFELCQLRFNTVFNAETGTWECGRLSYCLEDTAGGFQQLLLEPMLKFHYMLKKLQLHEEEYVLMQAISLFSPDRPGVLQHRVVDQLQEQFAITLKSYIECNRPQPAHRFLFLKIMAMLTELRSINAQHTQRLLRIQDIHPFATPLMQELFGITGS
# Outline: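 Binding was measured by time-resolved fluorescence resonance energy transfer after a 2 h exposure of extracted human PXR protein without cells. Compounds were first tested at 25 uM in duplicate, with concentration series for actives; DMSO defined baseline.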
smiles,measurement,setting,value
CCCCCCCCCCCCCO,outcome,[1],inactive
same,outcome,[2],inactive
O=c1[nH]cc(F)c(=O)[nH]1,outcome,[3],inactive
same,outcome,[1],inactive
same,outcome,[2],inactive
NS(=O)(=O)c1cc2c(cc1Cl)NCNS2(=O)=O,outcome,[1],inactive
same,outcome,[2],inactive
CC(=O)Oc1ccccc1C(=O)O,outcome,[1],inactive
same,outcome,[2],inactive
CCCCN(CCCC)CCCC,outcome,[1],inactive
same,outcome,[2],inactive
Cc1c(C(=O)O)c(O)cc2c1C(=O)c1c(O)c([C@@H]3O[C@H](CO)[C@@H](O)[C@H](O)[C@H]3O)c(O)c(O)c1C2=O,outcome,[1],inactive
same,outcome,[2],inactive
O=C(O)Cc1ccccc1Nc1c(Cl)cccc1Cl,outcome,[1],inactive
CN1CCCC1=O,outcome,[1],inactive
Nc1nc(N)c2nc(CNc3ccc(C(=O)N[C@@H](CCC(=O)O)C(=O)O)cc3)cnc2n1,outcome,[1],inactive
same,outcome,[2],inactive
Oc1ccc2c(c1)OC[C@@H](N1CCC(O)(c3ccc(F)cc3)CC1)[C@H]2O,outcome,[1],inactive
same,outcome,[2],inactive
same,outcome,[4],inactive
same,outcome,PGR (gene 5241),inactive
same,outcome,[5],inactive
CCCCCC(=O)O,outcome,[1],inactive
same,outcome,[2],inactive
CCCCOC(=O)CCCCCCCCC(=O)OCCCC,outcome,[1],inactive
same,outcome,[2],inactive
same,outcome,[4],inactive
same,outcome,[6],inactive
CCCCCCOCCO,outcome,[1],inactive
C1CCC(SSC2CCCCC2)CC1,outcome,[1],inactive
same,AC50,[2],34.1 µM (active)
CCOC(=O)CCC(=O)OCC,AC50,[3],25 µM (active)
same,outcome,[1],inactive
same,outcome,[2],inactive
same,outcome,[7],inactive
O=[N+]([O-])C(CO)(CO)CO,outcome,[1],inactive
COC(=O)c1ccc(O)cc1,AC50,[1],74.6 µM (active)
same,AC50,[2],63.3 µM (active)
same,outcome,PGR (gene 5241),inactive
COc1cc(C=O)ccc1O,outcome,[1],inactive
same,outcome,[2],inactive
O=C(O)CCCCC(=O)O,outcome,[1],inactive
same,outcome,[2],inactive
CCc1c(C(=O)NN2CCCCC2)nn(-c2ccc(Cl)cc2Cl)c1-c1ccc(Br)cc1,outcome,[1],inactive
same,outcome,[2],inactive
same,outcome,[8],inactive
Cc1ccc(C(C)C)c(O)c1,outcome,[1],inactive
same,AC50,[2],33.9 µM (active)
same,outcome,[4],inactive
same,outcome,[5],inactive
CNCc1cc(F)ccc1Oc1ccc(Cl)c(Cl)c1,outcome,[1],inactive
same,outcome,[2],inactive
same,outcome,PGR (gene 5241),inactive
C[Si]1(C)O[Si](C)(C)O[Si](C)(C)O[Si](C)(C)O1,outcome,[1],inactive
same,outcome,[2],inactive
Cc1cccc(Nc2cc(Cl)nc(SCC(=O)O)n2)c1C,outcome,[1],inactive
same,outcome,[2],inactive
Cc1ccc(N(C)C)cc1,outcome,[1],inactive
COCCOCCOC,outcome,[1],inactive
same,outcome,[2],inactive
CCCCCCCCCCO,outcome,[1],inactive
same,outcome,[2],inactive
same,outcome,[4],inactive
C[C@]12C=CC(=O)C=C1CC[C@@H]1[C@@H]2C(=O)C[C@@]2(C)[C@H]1CC[C@]2(O)C(=O)CO,AC50,[3],0.178 µM (active)
same,outcome,[2],inactive
CCCCCCCCCCC,outcome,[1],inactive
Cc1ccc(C)c(C)c1,outcome,[1],inactive
same,outcome,[2],inactive
CCCCCCCCCCCC(=O)OC,outcome,[1],inactive
O=c1c(O)c(-c2ccc(O)c(O)c2)oc2cc(O)cc(O)c12,AC50,[1],24.8 µM (active)
same,AC50,[2],2.32 µM (active)
same,outcome,[4],inactive
CC1=C(/C=C/C(C)=C/C=C/C(C)=C/CO)C(C)(C)CCC1,outcome,[1],inactive
same,outcome,[2],inactive
same,outcome,[8],inactive
same,outcome,[4],inactive
same,outcome,[6],inactive
Clc1cc(Cl)c(Cl)cc1Cl,outcome,[1],inactive
same,outcome,[2],inactive
CCCCCCCC=O,outcome,[1],inactive
same,outcome,[2],inactive
same,outcome,[4],inactive
same,outcome,PGR (gene 5241),inactive
NCC1(Cc2noc(=O)[nH]2)CCCCC1,outcome,[1],inactive
same,outcome,[2],inactive
c1cc(-c2ccncc2)ccn1,outcome,[1],inactive
same,outcome,[2],inactive
same,outcome,PGR (gene 5241),inactive
Nc1ccc2c(c1)C(=O)c1ccccc1C2=O,outcome,[7],inactive
Cc1cccc(C)c1O,outcome,[1],inactive
same,outcome,[2],inactive
same,outcome,[9],inactive
Cc1nc(-c2ccc3c(c2)CCN(CCC2CCC(NC(=O)/C=C/c4ccc(F)cc4)CC2)CC3)no1 (configuration not stated),outcome,[1],inactive
same,outcome,[2],inactive
same,outcome,[9],inactive
same,AC50,[5],1.03 µM (active)
COc1ccc(C)cc1N,outcome,[8],inactive
COc1ccc(S(=O)(=O)N2C(=O)[C@@](c3ccccc3OC)(N3C[C@H](O)C[C@H]3C(=O)N(C)C)c3cc(Cl)ccc32)c(OC)c1,AC50,[7],5.95 µM (active)
NC(=O)Cn1c(=O)cc(CCN2CCN(c3nccc4sccc34)CC2)c2ccc(F)cc21,AC50,[5],2.1 µM (active)
Cc1oc(-c2ccccc2)nc1CCOc1cccc2c1ccn2CCC(=O)O,outcome,[1],inactive
same,AC50,[5],11 µM (active)
CCCCCCC(=O)OCC,outcome,[1],inactive
same,outcome,[2],inactive
same,outcome,PGR (gene 5241),inactive
same,outcome,[5],inactive
Nc1ccc(S(=O)(=O)c2ccc(N)cc2)cc1,outcome,PGR (gene 5241),inactive
O=C(N[C@@H](Cc1ccccc1)[C@@H](O)C(=O)N1C[C@@H](O)[C@@H](O)C1)c1cc2cc(Cl)ccc2[nH]1,outcome,[2],inactive
same,outcome,[7],inactive
Cc1cc(NC(=O)C(=O)O)cc(C)c1Oc1ccc(O)c2c1CCC2,outcome,[4],inactive
same,AC50,PGR (gene 5241),7.64 µM (active)
Cc1ccccc1Cl,AC50,[5],15.7 µM (active)
COc1ccc2c(c1)c(CC(=O)O)c(C)n2C(=O)c1ccc(Cl)cc1,outcome,[8],inactive
